About 370 (0.84%) of roughly 44,000 compounds were called active. The rule behind the calls is not given here. The sample as a whole holds a higher share of actives than the screen did.
Experiment: inducers of TAG accumulation in Chlamydomonas, primary screen, qHTS, Chlamydomonas reinhardtii (AID 1159537);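 note: hits raise Nile Red signal meaning more stored TAG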
Conditions: Nile Red fluorescence, 72 h, screened at 10 µM (by protocol)

Row | Compound | outcome
1 | COc1cccc(OCCOc2ccc(C)cc2OC)c1 | inactive
2 | Cc1ccc(C(=O)Nc2cccc(O)c2)cc1S(=O)(=O)N1CCC(C)CC1 | inactive
3 | Clc1ccc(-n2nnnc2SCc2nn[nH]n2)cc1 | inactive
4 | Clc1cc(Br)ccc1OCCCCN1CCOCC1 | active
5 | O=C(/C=C/c1ccc(-c2ccccc2Cl)o1)c1ccco1 | inactive
6 | CCOC(=O)N1CCN(C2CCN(CC)CC2)CC1 | inactive
7 | COc1cccc(NC(=O)Nc2nnc(-c3cccc(OC)c3)s2)c1 | inactive
8 | O=C(Nc1cccc(F)c1)N1CCN(c2ccccc2F)CC1 | inactive
9 | Cc1ccc2c(Cl)c(C(=O)Nc3cc(S(N)(=O)=O)ccc3C)sc2c1 | inactive
10 | O=C(NCCc1ccc(F)cc1)C1CC(=O)N(c2ccccc2)C1 (centres undefined) | inactive
11 | Cc1nc(-c2c[nH]c3ccccc23)cs1 | inactive
12 | O=C(Nc1cccc(Cl)c1Cl)c1ccc(CN2CCOCC2)cc1 | inactive
13 | CNC(=O)C(=O)NCCc1ccccc1 | inactive
14 | CCn1c2c(c3cc([N+](=O)[O-])ccc31)CCCC2=O | inactive
15 | O=C(O)c1sc2ccccc2c1Cl | inactive
16 | Cc1ccc(CNC(=O)c2ccccc2Br)cc1 | inactive
17 | Cc1ccc(C(C)C)c(OCC(O)CN2CCCC(C)C2)c1 (centres undefined) | inactive
18 | Cc1ccccc1N(C(F)F)S(=O)(=O)c1cc([N+](=O)[O-])ccc1C | inactive
19 | CCOc1ccc(NC(=O)C(=O)NCc2ccccc2OC)cc1 | inactive
20 | O=C(CCCc1ccccc1)Nc1cccc(Cl)c1 | inactive
21 | CC(=O)c1ccc(-c2ccc(C=O)o2)cc1 | inactive
22 | CCCC1CCc2c(sc(NC(=O)C3C4C=CC(C4)C3C(=O)O)c2C(N)=O)C1 (centres undefined) | inactive
23 | O=C1NCCCc2nc(N3CCOCC3)sc21 | inactive
24 | O=C1CC(N2CCN(c3ccc([N+](=O)[O-])cc3)CC2)C(=O)N1c1cccc(Cl)c1 (centres undefined) | inactive

Row | Compound | outcome
25 | O=C(Cc1ccc(F)cc1)NCc1ccncc1 | inactive
26 | Cc1cc(C)nc(NS(=O)(=O)c2ccc(N/C=C\C(=O)c3cccs3)cc2)n1 | inactive
27 | COc1ccc(-c2cn3c4ccccc4n(CCN4CCOCC4)c3n2)cc1 | inactive
28 | Cc1cc(C)c2nc(C)cc(Nc3ccc4c(c3)OCCO4)c2c1 | inactive
29 | CCOc1ccccc1C(=O)Nc1ccc([N+](=O)[O-])cc1OC | inactive
30 | CC1CCCN(CCCCOc2ccccc2F)C1 (centres undefined) | inactive
31 | COc1ccc(CC(=O)NC(c2ccccc2)c2ccccc2)cc1OC | inactive
32 | CNC(=O)CN(c1ccc(F)cc1)S(C)(=O)=O | inactive
33 | CC(=O)N1CCN(Cc2c(Cl)cccc2Cl)CC1 | inactive
34 | CC(C(=O)NCc1ccncc1)N(c1ccccc1)S(C)(=O)=O (centres undefined) | inactive
35 | O=C(Nc1ccccc1C(=O)NCCN1CCOCC1)c1cccc(I)c1 | inactive
36 | COc1ccc(CNC(=O)C(c2ccccc2)c2ccccc2)cc1 | inactive
37 | CC(=O)c1ccc(N2CCN(C(=O)c3c(F)c(F)cc(C)c3Cl)CC2)c(F)c1 | inactive
38 | CCCCOc1ccc(N2C(=O)CC(N3CCN(c4ncccn4)CC3)C2=O)cc1 (centres undefined) | inactive
39 | CCOc1ccccc1NC1=NS(=O)(=O)c2ccccc21 | inactive
40 | OCCN1CCN(C2CCN(Cc3ccc(Cl)cc3)CC2)CC1 | inactive
41 | Cc1ccc(NC(=O)c2ccccc2Br)cc1C | inactive
42 | CCOc1ccc2nc(SCC(=O)NC(C)=O)sc2c1 | inactive
43 | NC(=O)CN(Cc1ccccc1Cl)S(=O)(=O)c1ccc(Cl)cc1 | inactive
44 | CC(C)(C)C1CCC(NCc2ccncc2)CC1 (centres undefined) | active
45 | COc1cc(/C=C(\C#N)c2nc3ccc(C)cc3[nH]2)c(Br)cc1O | inactive
46 | Cc1ccc(S(=O)(=O)N2CCC(N3CCCCCC3)CC2)cc1 | inactive
47 | N#CC1=C(SCc2ccccc2)NC(=O)CC1c1ccc(Br)cc1 (centres undefined) | inactive
48 | CCN1CCN(C2CCN(Cc3ccccc3)CC2)CC1 | inactive

Row | Compound | outcome
49 | Cc1ccc(SCC(=O)Nc2ccc3c(c2)OCCO3)cc1 | inactive
50 | COc1cc(C=O)cc(Br)c1OCc1ccccn1 | inactive
51 | COc1ccccc1N(CC(=O)NC12CC3CC(CC(C3)C1)C2)S(=O)(=O)c1ccccc1 | inactive
52 | O=C1CC(N2CCc3ccccc3C2)C(=O)N1c1ccc([N+](=O)[O-])cc1 (centres undefined) | active
53 | O=C(NCc1ccncc1)C(=O)NCc1ccco1 | inactive
54 | O=C(Nc1ccc(C(=O)N2CCOCC2)cc1)C1COc2ccccc2O1 (centres undefined) | inactive
55 | CC(=O)Nc1ccc(CN2CCN(c3ccc(C(C)=O)cc3)CC2)cc1 | inactive
56 | NC(N)=NS(=O)(=O)c1ccc(NC(=O)c2ccc([N+](=O)[O-])cc2)cc1 | inactive
57 | Cc1ccc(C(=O)c2ccc(N3CCN(C)CC3)c([N+](=O)[O-])c2)cc1 | active
58 | COc1ccccc1/C=C(/C#N)c1nc2ccccc2[nH]1 | inactive
59 | CCOc1ccc(NC(=O)C(=O)NCCc2ccc(Cl)cc2)cc1 | inactive
60 | COc1cccc(CN2CCN(C/C=C/c3ccccc3)CC2)c1OC | inactive
61 | COc1ccc(N(CC(=O)Nc2ccc(C)cc2)S(C)(=O)=O)c(OC)c1 | inactive
62 | c1ccc(CCc2nc(-c3ccncc3)no2)cc1 | active
63 | O=C(Nc1cccc(Cl)c1Cl)c1ccc(I)o1 | inactive
64 | O=C1C(=O)N(c2ccccc2)C(c2ccccc2[N+](=O)[O-])C1=C(O)c1ccccc1 (centres undefined) | inactive
65 | CC(=O)c1nc2ccccc2n1Cc1ccccc1 | inactive
66 | Cc1ccc(-c2nc(-c3cccnc3)no2)cc1Cl | inactive
67 | COc1ccc(S(=O)(=O)N2CCN(c3ccccc3F)CC2)cc1OC | inactive
68 | CCc1ccc(N2CC(C(=O)NC(C)CC)CC2=O)cc1 (centres undefined) | inactive
69 | O=C(COc1ccc(Br)cc1Cl)NCCO | inactive
70 | CCCC(=O)Nc1cccc(NC(=O)COc2ccc(C)c(C)c2)c1 | inactive
71 | O=C(COc1ccc(F)cc1)NCc1ccco1 | inactive
72 | CCOc1ccccc1NC(=O)COc1ccc(Br)c(C)c1 | inactive

Row | Compound | outcome
73 | O=C(Nc1ccccc1)Nc1ccccc1C(=O)N1CCOCC1 | active
74 | CC1(C)CC(=O)c2cnc3cc(-c4ccccc4)nn3c2C1 | inactive
75 | O=C(COc1ccc([N+](=O)[O-])cc1)Nc1ccc(Cl)cc1 | inactive
76 | O=C(Nc1ccccc1)N1CCN(Cc2ccccc2)CC1 | inactive
77 | Cc1ccc(C(C)C)cc1OCCN1CCCC1 | inactive
78 | O=[N+]([O-])c1ccccc1/C=C/CN1CCN(C/C=C/c2ccccc2)CC1 | inactive
79 | CC(=O)NS(=O)(=O)c1ccc(NC(=O)C2C3C=CC(C3)C2C(=O)O)cc1 (centres undefined) | inactive
80 | Cc1cc(OCCN2CCOCC2)nc(NCc2ccccc2)n1 | inactive
81 | CCCCOc1ccc(N2C(=O)CC(N3CCN(c4ccccn4)CC3)C2=O)cc1 (centres undefined) | inactive
82 | CS(=O)(=O)N1CCN(c2ccc(C(=O)NC3C4CC5CC(C4)CC3C5)cc2[N+](=O)[O-])CC1 (centres undefined) | inactive
83 | COc1cccc(NC(=O)CN2CCN(c3nc4ccc([N+](=O)[O-])cc4s3)CC2)c1 | inactive
84 | COc1ccc(N=C2NC(=O)CC(C(=O)Nc3ccc(Cl)cc3)S2)cc1 (centres undefined) | inactive
85 | O=C(Cc1ccc(Cl)cc1)N1CCN(c2ccc(Cl)cc2[N+](=O)[O-])CC1 | inactive
86 | Cc1ccc(C(=O)N(Cc2ccccc2)C(C)C)cc1[N+](=O)[O-] | inactive
87 | O=C(CCCOc1ccc(Cl)cc1Cl)N1CCCC1 | inactive
88 | O=[N+]([O-])c1ccc(S(=O)(=O)Nc2cc(Cl)ccc2O)cc1 | inactive
89 | O=C(c1ccc([N+](=O)[O-])cc1)N1CCN(c2cccc(Cl)c2)CC1 | inactive
90 | COc1ccc(C(=O)NCCCN2CCOCC2)cc1Br | inactive
91 | CN(C)CCNC(=O)c1ccc(Cl)cc1 | inactive
92 | O=C(Nc1cccnc1)c1cccc(C(=O)Nc2cccnc2)c1 | inactive
93 | Clc1ccc(CN2CCOCC2)c(Cl)c1 | inactive
94 | NC(=O)c1cc(NC(=O)CCC(=O)O)ccc1N1CCOCC1 | inactive
95 | O=C(Nc1ccc([N+](=O)[O-])cc1Br)c1ccncc1 | inactive
96 | COc1ccc(C(=O)N2CCC(C(=O)Nc3ccc(OCc4ccccc4)cc3)CC2)cc1 | inactive

Row | Compound | outcome
97 | C=CCNC(=O)COc1ccc(C)cc1Br | inactive
98 | Cc1cc(C)c(S(=O)(=O)NCCCN2CCOCC2)cc1Br | active
99 | NC(=O)c1ccc(NC(=O)C(Sc2ccccc2)c2ccccc2)cc1 (centres undefined) | inactive
100 | Cc1cc(Cl)ccc1NC(=O)c1cccnc1 | inactive
101 | COc1ccc(N(CC(=O)N(C)Cc2ccccc2)S(C)(=O)=O)cc1OC | inactive
102 | CCN(CC)CCC(=O)c1ccc(C(C)C)cc1 | inactive
103 | COc1cc(C=O)ccc1OCCOc1ccc(C)cc1Br | inactive
104 | NNc1ncnc2sc3c(c12)CCCC3 | inactive
105 | Cc1cc(OCCN2CCN(C)CC2)ccc1C(C)C | active
106 | COc1ccc(CSc2nnc(-c3ccc(Cl)cc3Cl)o2)cc1[N+](=O)[O-] | inactive
107 | Clc1ccc(OCc2nc(-c3cccnc3)no2)c(Cl)c1 | inactive
108 | CC(C)c1ccc(OCC(=O)N2CCCC2)cc1 | inactive
109 | CN(C)CCCn1cnc2ccccc21 | inactive
110 | Cc1nnc(NC(=O)CSc2nnnn2-c2ccc(Cl)cc2)s1 | inactive
111 | CCOc1ccc(NC(=O)Nc2nnc(Cc3ccc(OC)cc3)s2)cc1 | inactive
112 | CS(=O)(=O)N(CC(=O)N1CCCC1)c1ccc(I)cc1 | inactive
113 | CCN(CC)CCCOc1ccc(C)cc1[N+](=O)[O-] | inactive
114 | Cc1ccc(C(=O)CNc2ccc(F)cc2)cc1 | inactive
115 | O=C(COc1cccc([N+](=O)[O-])c1)Nc1ccc(-c2nnc(-c3ccco3)o2)cc1 | inactive
116 | O=C(O)c1ccccc1C(=O)c1ccc(O)cc1O | inactive
117 | O=C(NC12CC3CC(CC(C3)C1)C2)c1ccccc1C(=O)NC12CC3CC(CC(C3)C1)C2 | inactive
118 | CC1(C)Cc2ccccc2/C(=C(\C#N)C(=O)Nc2cccc([N+](=O)[O-])c2)N1 | inactive
119 | Clc1ccc(OCCN2CCCCCC2)cc1 | inactive

Reference: PubChem BioAssay AID1159537 (DiRusso Lab, Biochemistry Department, University of Nebraska, 2015)
